According to PubChem BioAssay (NCI):
About 79,000 compounds went through this panel and 15% of them were active in at least one assay; those are over-represented in the sample as a whole. Active and inactive are the calls of the source. Rule as the data show it: active = growth inhibition above about 70%; inactive = the rest.

Test: NCI Yeast Anticancer Drug Screen. Data for the sgs1 strain (AID 173);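 also: 0% = growth of vehicle-only control cultures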
Conditions: S. cerevisiae sgs1 mutant, stronger effect = higher value
Description: Growth inhibition of yeast strains with defined genetic alterations is measured as a screen for potential anti-cancer activity. Selected strains with alterations in DNA damage repair or cell cycle control were exposed to compounds and growth inhibition was measured relative to vehicle treated controls. The strain used in this assay is sgs1

Measured: growth inhibition

c1ccc2cc(OCC3CO3)c(OCC3CO3)cc2c1 (stereo not given)
active: at 11.0 µM 70% | at 33.0 µM 82% | at 100.0 µM 84%
inactive: at 1.2 µM -2% | at 3.7 µM 37%

CC(C)c1ccc(C2NC(=S)NC3=C2c2ccccc2C3=O)cc1 (stereo not given)
inactive: at 1.2 µM 23% | at 3.7 µM 12% | at 11.0 µM 16% | at 33.0 µM 26% | at 100.0 µM 43%

Cc1ccc(Cl)c2c(=O)c3ccccc3[nH]c12
inactive: at 1.2 µM -2% | at 3.7 µM 2% | at 11.0 µM -1% | at 33.0 µM 4% | at 100.0 µM 23%

CCC(C)C(=O)OCC(=O)c1ccc(-c2ccccc2)cc1 (stereo not given)
inactive: at 1.2 µM -1% | at 3.7 µM -1% | at 11.0 µM -1% | at 33.0 µM -3% | at 100.0 µM -4%

CC1(C)CC(=O)C(C(CC(c2ccccc2)c2cc3c(cc2O)OCO3)C2=C(O)CC(C)(C)CC2=O)=C(O)C1 (stereo not given)
active: at 33.0 µM 87% | at 100.0 µM 87%
inactive: at 1.2 µM -1% | at 3.7 µM 10% | at 11.0 µM 62%

O=S(=O)(CCC[C@H]1[C@@H](CCOCc2ccccc2)C2CCCN1O2)c1ccccc1 (stereo not given in full)
inactive: at 1.2 µM 2% | at 3.7 µM 3% | at 11.0 µM 2% | at 33.0 µM 19% | at 100.0 µM 41%

CCOC(=O)/C(O)=C(/C=N/C(=S)Nc1c(CC)cccc1CC)C(=O)OCC
inactive: at 1.2 µM -8% | at 3.7 µM 3% | at 11.0 µM 17% | at 33.0 µM 42% | at 100.0 µM 53%

Cc1ccccc1C1=C(CC(=O)O)c2ccccc2CC1C (stereo not given)
active: at 33.0 µM 98% | at 100.0 µM 99%
inactive: at 1.2 µM 5% | at 3.7 µM 10% | at 11.0 µM 40%
